# Assay results published in PubChem BioAssay (EPA / NIEHS).
# Where “and” joins values, the source holds several entries; their conditions need not be identical. Equal entries are not always repeated. Calls of active or inactive are those of the source. How the source made its calls: active means hit-call score of the fitted dose curve at least 0.9, where 1 is the maximum; inactive means score below 0.9.
# Read-out: Matrix Metallopeptidase 9 (MMP9), MMP9 (gene 4318)
# Assay: BSK_KF3CT_MMP9: BioMAP Diversity Plus: KF3CT Assay for Matrix Metallopeptidase 9 (MMP9) Biomarker Activity (AID 2283074)
# Settings: primary human keratinocytes with fibroblasts; actives raise or lower the signal
# Description: BSK_KF3CT is a cell-based, multiplexed-readout assay that uses keratinocytes and foreskin fibroblasts, a human skin primary cell co-culture, with measurements taken at 24 hours after chemical dosing in a 96-well plate.BSK_KF3CT_MMP9 is an assay component measured in the BSK_KF3CT assay. It measures MMP-9 antibody related to regulation of gene expression using ELISA technology.Data from the assay component BSK_KF3CT_MMP9 was analyzed into 1 assay endpoint. This assay endpoint, BSK_KF3CT_MMP9, was analyzed with bidirectional fitting relative to DMSO as the negative control and baseline of activity. Using a type of binding reporter, gain or loss-of-signal activity can be used to understand changes in the signaling as they relate to the gene MMP9. Furthermore, this assay endpoint can be referred to as a primary readout, because this assay has produced multiple assay endpoints where this one serves a signaling function. To generalize the intended target to other relatable targets, this assay endpoint is annotated to the protease intended target family, where the subfamily is matrix metalloproteinase.
# The levels of cell surface (or secreted, indicated by the prefix "s") biomarker endpoints were measured by ELISA. Overt cytotoxicity to cells in confluent adherent cultures (all systems other than the BT system) was assessed by measuring total protein levels using sulforhodamine B (SRB) staining in parallel cultures at the time of biomarker measurements, indicated as SRB endpoints. For proliferation assays for adherent cell types, individual cell types are cultured at sub-confluence and relative cell numbers quantified by SRB staining at time points optimized for each system (48 h: 3C and CASM3C systems; 72 h: BT and HDF3CGF systems; 96 h: SAg system). SRB was performed by staining cells with 0.1% SRB after fixation with 10% TCA and reading wells at 560 nm.Viability and proliferation of PBMC (T cells) was quantified by Alamar Blue reduction for the SAg and BT systems. For PBMC viability (referred to as PBMC Cytotoxicity within the assay endpoint names), cells were plated (75,000/well in a 96-well plate) and then chemical samples added for 1 h before addition of activators, SEB and TSST-1 (20 ng/mL final concentration each). Cells were incubated for 90 h. Then, Alamar Blue (20 uL/well) (Invitrogen, Cat DAL1100) was added for 6 h, and the plates were read with a fluorescence microplate reader at 546/580 nm (excitation/emission). For PBMC proliferation, cells were plated and activated as above but incubated for only 16 h prior to addition of Alamar Blue. Plates were read after 6 h.
SMILES,AC50,outcome
C=CC(=O)OCC(Br)CBr (stereo unspecified),28.1 µM (active),
C=CCOCC(O)CCl (stereo unspecified),,inactive
CCCCC(CC)COCC1CO1 (stereo unspecified),,inactive
CO[Si](OC)(OC)c1ccccc1,,inactive
CCCCNc1ccc(NCCCC)c2c1C(=O)c1ccccc1C2=O,,inactive
c1ccc(-c2ccccn2)nc1,,inactive
S=C(NC1CCCCC1)NC1CCCCC1,,inactive
N#[N+]c1ccc2c(S(=O)(=O)[O-])cccc2c1O,,inactive
COCc1c(C(C)C)nc(C(C)C)c(/C=C/[C@@H](O)C[C@@H](O)CC(=O)O)c1-c1ccc(F)cc1,,inactive
C/C=C\C/C=C/CCCCCCCCOC(C)=O,29.5 µM (active),
CC(C)(c1cc(Br)c(OCCO)c(Br)c1)c1cc(Br)c(OCCO)c(Br)c1,7.47 µM (active),
O=C1CCCN1CCO,,inactive
Nc1ccc(N)c(Cl)c1,20 µM (active) and 18.3 µM (active),
CCO[Si](CCCN=C=O)(OCC)OCC,,inactive
C=CCOc1c(Br)cc(Br)cc1Br,20 µM (active),
O=C(c1ccc(O)cc1)c1ccc(O)cc1O,18.4 µM (active) and 11.2 µM (active),
CN1C(=O)N(C)C(O)C1O (stereo unspecified),,inactive
COc1ccc2nc(N)sc2c1,,inactive

SMILES,AC50,outcome
CCCCCCCCCCCCCCCC[N+](C)(C)CC,1.68 µM (active),
c1ccc2c(c1)ccc1cc3c(ccc4ccccc43)cc12,,inactive
C=CC=CC=CCCCCC,,inactive
O=C(Nc1ccccc1SSc1ccccc1NC(=O)c1ccccc1)c1ccccc1,,inactive
CCCCC(CC)COC(=O)c1ccccc1O (stereo unspecified),,inactive
CCCCC/C=C\C/C=C\CCCCCCCC(=O)OC,26.7 µM (active),
c1ccc2c(c1)ccc1ncccc12,20 µM (active),
CCO[Si](C)(OCC)OCC,,inactive
O=Nc1ccc(O)cc1,,inactive
C#CC1(O)CC[C@H]2[C@@H]3CCC4=CCCC[C@@H]4[C@H]3CC[C@@]21C (stereo partly specified),31.9 µM (active),
CC(C)C(=O)C(C)C,,inactive
CCOc1nc(F)cc2nc(S(=O)(=O)Nc3c(Cl)cccc3C(=O)OC)nn12,,inactive
C=C[Si](OC(C)=O)(OC(C)=O)OC(C)=O,,inactive
O=C(Cl)c1cc(C(=O)Cl)cc(C(=O)Cl)c1,32.3 µM (active),
CC1OC1C1CCC2(C)OC2C1 (stereo unspecified),,inactive
CCCCCCCCc1ccc(Nc2ccc(CCCCCCCC)cc2)cc1,,inactive
O=c1c2ccccc2oc2ccccc12,,inactive
CCOC(=O)c1ccccc1C(=C1C=C(Br)C(=O)C(Br)=C1)c1cc(Br)c(O)c(Br)c1,3.55 µM (active) and 3.24 µM (active),
